Source: PubChem BioAssay (NCATS)
Where “and” joins values, the source holds several entries; their conditions need not be identical. Equal values may be shown once. Records with an inconclusive call do not appear. Calls of active or inactive are those of the source. Calls come from the whole dose curve; as a rule, active = well fitted curve in the direction sought with a large enough effect; inconclusive = small, poorly fitted or top-dose-only effect, or another doubt; inactive = no such curve, though single readings can be large or run the other way.

assay: qHTS Assay for Identifying Gametocytocidal Compounds (AID 743244);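 for max response: actives lower the fluorescent signal which means gametocytes are killed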; details: P. falciparum 3D7 stage III-V gametocytes, alamarBlue, 72 h; max response: active compounds read low
From the text: Malaria cases and deaths have dropped 50% in 29 countries since 2000 due to the combined effects of long-lasting insecticidal bednets, indoor residual spraying, and artemisinin-based combination therapies (ACTs). This success has raised hopes for malaria eradication and consequently stimulated interest in developing new reagents that block gametocyte transmission such as novel and safe gametocytocidal drugs. However, previous drug development efforts have focused primarily on the asexual parasites that cause symptoms, but not malaria transmission. Consequently, patients can remain infectious for weeks after the clearance of asexual parasites and clinical symptoms. To be transmitted from person to person via a mosquito, the parasites must switch from asexual to sexual development and produce male and female gametocytes. Malaria gametocytes consist of five stages (I, II, III, IV and V). The late stage gametocytes (III, IV and V) are difficult to be cultured in vitro and the long lifespan of mature gametocytes allows them being transmitted from host to mosquitoes unless they are completely eliminated by gametocytocidal agents. To identify gametocytocidal compounds which are capable of killing late stage P. falciparum gametocytes, a high throughput gametocyte viability assay was employed. This assay uses oxidoreduction indicator, alamarBlue, as a general measure of metabolic activity of gametocytes. Within live cells, the nonfluorescent resazurin is reduced to resorufin, a bright red fluorescence dye. Fluorescence decreases upon treatment of gametocytocidal compounds. P. falciparum gametocyte (3D7 strain) was used in this study.
The 1536-well gametocycidal viability assay was based on the previous method of Tanaka et al. Stage III-V gametocytes were tested against three compound libraries, including 4265 compounds from NCGC pharmaceutical collection, 400 from Malaria Box library, and 550 from an internal collection of kinase inhibitors. Briefly, 2.5 ul/well incomplete medium was dispensed into each well of 1,536-well plates using the Multidrop Combi followed by 23 nl compound transferring using the NX-TR Pintool (WAKO Scientific Solutions, San Diego, CA). Then, 2.5 ul/well of gametocytes was dispensed with a seeding density of 20,000 cells/well using the Multidrop Combi. The assay plates were incubated for 72 h at 37C with 5% CO2. After addition of 5 ul/well of 2X AlamarBlue dye (Life Technologies, cat. no. DAL1100), the plates were incubated for 24 h at 37C with 5% CO2 and then were read in a fluorescence detection mode (Ex = 525 nm, Em = 598 nm) on a ViewLux plate reader (PerkinElmer).
% is set by controls: 0 for no effect and ±100 for the full control effect; potency is the fitted concentration of half-maximal effect.

Structure (SMILES)	max response	Potency
Cc1nnc(C(=O)NC(C)(C)c2nc(C(=O)NCc3ccc(F)cc3)c(O)c(=O)n2C)o1	3.93% (inactive)	–
CC1=CC(=O)c2ccccc2C1=O	–	12.6 µM (active)
CC(C)C1CCC(C(=O)N[C@H](Cc2ccccc2)C(=O)O)CC1 (stereo not given in full)	6.84% (inactive)	–
CN1CCN(c2c(F)cc3c(=O)c(C(=O)O)cn(CCF)c3c2F)CC1	1.63% (inactive)	–
CCCCS(=N)(=O)CCC(N)C(=O)O (stereo not given)	-16.7% (inactive)	–
Cc1cc(NS(=O)(=O)c2ccc(N)cc2)no1	-4.78% (inactive)	–
O=C(O)c1cn(C2CC2)c2cc(N3CCNCC3)c(F)cc2c1=O	4.49% (inactive)	–
CNC(=O)c1cc(Oc2ccc(NC(=O)Nc3ccc(Cl)c(C(F)(F)F)c3)cc2)ccn1	-3.89% (inactive) and 12.7% (inactive) and 20% (inactive)	–
COc1ccccc1OCC(O)COC(N)=O (stereo not given)	-1.63% (inactive)	–
O=S(=O)(O)CCS	-4.29% (inactive)	–
O=S(=O)(c1cccc2cnccc12)N1CCCNCC1	-7.26% (inactive)	–
Cn1nnc2c(C(N)=O)ncn2c1=O	-7.58% (inactive)	–
COc1cc2nc(N3CCCN(C)CC3)nc(NC3CCN(Cc4ccccc4)CC3)c2cc1OC	–	1.18 µM (active)
COc1cnc(NS(=O)(=O)c2ccc(N)cc2)nc1	7.05% (inactive)	–
COc1cc2ncnc(Nc3cccc(Cl)c3)c2cc1OC	13.8% (inactive)	–
Nc1nc(N)c2nc(CNc3ccc(C(=O)NC(CCC(=O)O)C(=O)O)cc3)cnc2n1 (stereo not given)	32.7% (inactive)	–
CN1CCCC(n2nc(Cc3ccc(Cl)cc3)c3ccccc3c2=O)CC1 (stereo not given)	32.9% (inactive)	–
NC(N)=NC(N)=NCCc1ccccc1	18.8% (inactive) and 0.965% (inactive)	–
CN(C)CCc1c[nH]c2ccc(C[C@H]3COC(=O)N3)cc12	-7.68% (inactive)	–
CC(=O)[C@H]1CC[C@H]2[C@@H]3CCC4=CC(=O)CC[C@]4(C)[C@H]3CC[C@]12C	-0.829% (inactive) and 23.1% (inactive)	–

Structure (SMILES)	max response	Potency
O=C(O)CSCC(=O)NC1CCSC1=O (stereo not given)	-6.62% (inactive)	–
COc1ccc(C(=O)CC(=O)c2ccc(C(C)(C)C)cc2)cc1	7.37% (inactive)	–
CCn1cc(C(=O)O)c(=O)c2cc(F)c(N3CCN(C)CC3)cc21	4.94% (inactive)	–
Oc1c(Cl)cc(Cl)c2cccnc12	–	7.08 µM (active)
CC(C(=O)O)c1ccc2c(c1)CC(=O)c1ccccc1S2 (stereo not given)	43% (inactive)	–
C1CCC(C(CC2CCCCN2)C2CCCCC2)CC1 (stereo not given)	–	10 µM (active)
CO[C@@]12[C@H](COC(N)=O)C3=C(C(=O)C(C)=C(N)C3=O)N1C[C@@H]1N[C@@H]12	-9.88% (inactive)	–
O=c1cc(O)c(Cl)c[nH]1	10.3% (inactive)	–
CNS(=O)(=O)CCc1ccc2[nH]cc(C3CCN(C)CC3)c2c1	4.41% (inactive)	–
CS(=O)(=O)c1ccc([C@@H](O)[C@@H](CO)NC(=O)C(Cl)Cl)cc1	8.86% (inactive)	–
COC(=O)Nc1nc2ccc(S(=O)c3ccccc3)cc2[nH]1 (stereo not given)	20.6% (inactive)	–
Cc1ncc([N+](=O)[O-])n1CCO	-1.29% (inactive)	–
O=C(O)c1cccnc1	3.31% (inactive)	–
Cc1nnc(NS(=O)(=O)c2ccc(N)cc2)s1	-4.6% (inactive)	–
CC(C)OC(=O)OCOP(=O)(CO[C@H](C)Cn1cnc2c(N)ncnc21)OCOC(=O)OC(C)C	5.62% (inactive) and 30.5% (inactive)	–
CNC1CCCN(c2c(F)cc3c(=O)c(C(=O)O)cn(C4CC4)c3c2OC)C1 (stereo not given)	-8.7% (inactive)	–
CCC(=O)O[C@]1(C(=O)CCl)[C@@H](C)C[C@H]2[C@@H]3CCC4=CC(=O)C=C[C@]4(C)[C@@]3(F)[C@@H](O)C[C@@]21C	4.44% (inactive)	–
CCCOc1ccc(C(=O)OCCN(CC)CC)cc1N	14.8% (inactive)	–
COC(=O)Nc1nc2ccc(Sc3ccccc3)cc2[nH]1	2.65% (inactive)	–
COc1nc(N)nc2c1ncn2[C@@H]1O[C@H](CO)[C@@H](O)[C@@H]1O	4.43% (inactive)	–
